Screening data deposited in PubChem BioAssay by National Center for Advancing Translational Sciences (NCATS).
A selection: hits, their analogues and other compounds. The true share with any hit is near 7.9%.
HCV inhibitor = qHTS Assay for Inhibitors of Hepatitis C Virus (HCV); Huh7.5.1 HCVcc-Cre infection, luciferase reporter, 44 h; 3.4% of 340,000 active; Potency, µM (series often up to 41.8 µM), for the others: top-dose activity change, negative = inhibition, usual class: inhibitors; active = well fitted inhibition curve with a large enough effect; inconclusive = small, poorly fitted or top-dose-only effect, or another doubt; inactive = no such curve, though single readings can be large or run the other way; also: potency is read from the fitted curve at half-maximal effect
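Cells seeded at 1,000/well and cultured 4 h, then compounds added followed by HCVcc-Cre virus (~0.5 moi). After 44 h further culture, luciferase substrate was added, plates held 15 min at room temperature, and luminescence read for 15 sec.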
Marburg entry inh = qHTS for inhibitors of binding or entry into cells for Marburg Virus; Marburg virus pseudotyped entry inhibition, cell reporter; Potency, µM (top dose mostly 37.8 µM), without a hit: top-dose activity change, negative = inhibition, actives largely listed as inhibitors; 1.8% of 300,000 active; calls by dose curve; tested in HEK293 cells; also: potency is read from the fitted curve at half-maximal effect
HCMV inh = qHTS Assay for inhibitors of the human cytomegalovirus (HCMV) | HFF cells, HCMV-luciferase reporter, 72 h; active compounds read low | activity change, negative = inhibition, % at 57.5 µM | AID 1259415, 2018 | 4.5% of 410,000 active; in the data active = activity change below about -60%; inconclusive = no clear call, values can overlap the other calls; inactive = above about -39%
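Human foreskin fibroblasts infected with luciferase-reporter HCMV at MOI 1 PFU/cell, compounds at two doses. Luciferase measured 72 h post infection; normalized to buffer-only basal and Salinomycin (10uM) controls.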
FMDV inh = High Throughput Screening for Foot and Mouth Disease Virus Antivirals. FMDV antiviral cell-based qHTS. Potency, µM (titrated, usually from 57.9 µM), without a hit: top-dose activity change, negative = inhibition, hits mostly inhibitors. 1.2% of 410,000 active. AID 1159524, 2015; calls by dose curve; tested in HEK293T cells; also: read-out not given here; potency is read from the fitted curve at half-maximal effect; nearly all actives have a fitted effect of over 45% in size
Lassa entry inh = qHTS for Inhibitors of binding or entry into cells for Lassa Virus | Lassa virus pseudotype entry inhibition, cell reporter | Potency, µM (series often up to 37.9 µM), without a hit: at the highest dose activity change, negative = inhibition, usual class: inhibitors | 1.2% of 300,000 active; calls by dose curve; tested in HEK293 cells; also: potency is read from the fitted curve at half-maximal effect; nearly all actives have a fitted effect of over 50% in size
* = called active by the depositor; ? = inconclusive; / = no result shown; + = active, no number; ! = not active in a repeat; [ ] = another dose, or the depositor's remark. % is scaled to controls: 0 for no effect and ±100 for the full control effect.

SMILES	HCV inhibitor	Marburg entry inh	HCMV inh	FMDV inh	Lassa entry inh
CCCC(c1nnnn1C(C)(C)CC)N(Cc1ccco1)Cc1cc2ccc(OC)cc2[nH]c1=O (centres undefined)	?	13µM*	-14	-13%	?
Clc1ccc(Nc2nc(-c3ccccc3)c3cc(Cl)ccc3n2)cc1	/	/	-61*	-19%	4%[46.1 µM]
Cc1ccc(NC(=O)C2CCN(S(=O)(=O)c3ccc4c(c3)CCCC(=O)N4)CC2)c(Br)c1	5%	10%[46.1 µM]	+!	-18%	?
N/C(=N\OC(=O)/C=C/c1ccccc1Cl)c1ccccn1	4%	9.2µM*	-39	-23%	-23%
Cc1onc(-c2ccccc2)c1C(=O)N/N=C/c1c[nH]c2ccccc12	?	3%[46.1 µM]	73	?	10µM*
Cn1c(=O)n(CC(=O)OCc2ccccc2)c(=O)c2c1nc1n2CCCN1C1CCCCC1	4%	?	-34	28µM*	?
CCCC(=O)Nc1nc2c(OC)ccc(OC)c2s1	8.9µM*	/	56	3%	/
CC(C)=CCCC(C)=CCN1C(=O)[C@@]2(C[C@@H](C)C[C@@H](C)O2)c2ccccc21	/	-7%[14.2 µM]	/	/	/
CCOC(=O)c1cc(C)n(CC2CCC(C(=O)Nc3ccc(Cl)cc3)CC2)c1C (centres undefined)	/	/	-80*	?	-22%[46.1 µM]
CC1=NOC(=O)/C1=C\c1ccc(-c2cccc(Cl)c2)o1	?	?	/	40µM*	?
COCCn1c(=O)c(C)nc2cnc(N3CCOCC3)nc21	/	/	/	-13%	/
O=C(c1ccc(-n2cncn2)c([N+](=O)[O-])c1)N1CCN(S(=O)(=O)c2ccccc2F)CC1	4%	?	-8	-2%	?
Cc1onc(-c2ccccc2Cl)c1C(=O)Nc1cccc(S(=O)(=O)N2CCOCC2)c1	-2%	/	-8	-23%	/
CC1=NOC(=O)/C1=C\c1ccc(-c2ccc(Cl)c(C(=O)O)c2)o1	32%	-15%	2	2%	0%
COc1ccc(-c2cc(C(=O)Nc3cccc(O)c3)no2)cc1	-25%	/	-11	20µM*	/
CN(C)c1nc2n(c(=O)n1)[C@H](C#N)CS2	/	2%	/	/	/
c1cncc(Nc2c3ccccc3nc3ccccc23)c1	?	?	-86*	-18%	1%
Cc1cccn2c(=O)c3cc(C(=O)NC4CCCC4)c(=N)n(Cc4ccc(F)cc4)c3nc12	11µM*	/	-16	-12%	/
COCCNC(=O)Cn1cc(S(=O)(=O)N2CCN(c3ccccc3F)CC2)c2ccccc2c1=O	0%	-4%	-24	-11%	?
CC(C)(C)NC(=O)C(=O)NNC(=O)c1cccc(F)c1	23%	?	64	27%	28%
Cc1sc2nc(SCC(=O)Nc3c(C)n(C)n(-c4ccccc4)c3=O)n(C)c(=O)c2c1C	-25%	-13%	-10	-12%	1%
C/C(=N\Nc1cc(C)nc(NCc2ccccc2)n1)c1cccc([N+](=O)[O-])c1	2µM*	/	1	0%	/
O=C(NCCN1CCOCC1)c1cc(-c2ccc(Cl)cc2)on1	-20%	3%	-6	13%	?
Cc1ccc(CCNC(=O)C2CCN(S(=O)(=O)c3ccc4c(c3)NC(=O)C(C)S4)CC2)cc1 (centres undefined)	6.3µM*	?	?	32µM*	?
OC(COCCOc1ccc(Br)cc1)CN1CCN(Cc2ccccc2)CC1 (centres undefined)	?	?	-101*	?	?
SMILES	HCV inhibitor	Marburg entry inh	HCMV inh	FMDV inh	Lassa entry inh
O=C1CCCC(=O)N1CCCCCCN1C(=O)CCCC1=O	/	/	-14	0%	/
COc1ccc2c(c1)[C@@H](NC(=O)OCc1ccccc1)[C@H](C)[C@@H](c1ccccc1)N2Cc1ccccn1	/	/	-27	/	/
O=C(O)CCCN1C(=O)/C(=C\c2ccccc2OCc2ccccc2)SC1=S	11%	-9%[46.1 µM]	?	10%	-18%[46.1 µM]
COc1ccc2c(c1)-c1nc(-n3ncc(C(=O)NC(C)(C)CO)c3C3CC3)ncc1CC2	/	/	/	-20%	/
CC(=O)Nc1ccc(S(=O)(=O)N2CCCc3ccccc32)cc1	13µM*	?	-8	-12%	?
COC(=O)c1cc(NC(=O)C(C)c2ccc(CC(C)C)cc2)ccc1O (centres undefined)	11µM*	?	-79*	-5%	?
O=C(COC(=O)c1ccc2c(c1)OCCO2)Nc1ccc(F)cc1F	-13%	29%	-21	19%	1%
CC(C(=O)Nc1nc(-c2ccc(F)cc2)cs1)N1C(=O)C2CC=CCC2C1=O (centres undefined)	-8%	-20%	-5	28µM*	-24%
